Measured values from the supplement of paper PMC11732987, “Enantioselective OTUD7B fragment discovery through chemoproteomics screening and high-throughput optimisation” (Communications Chemistry, 2025).

How the values were obtained:
Test in all cases: log2 ratio of Biotin-Ahx-Ub-VS probe labelling (fragment/DMSO); higher = less target engagement (more negative = stronger competition), active = hit call of the paper (q ≤ 0.05, log2 ratio ≤ -1)
Details in all cases: compound concentration: 200 uM; treatment time: 3 h
USP42 = target: T1, USP42 (UniProt Q9H9J4)
T1 sequence (whole entry): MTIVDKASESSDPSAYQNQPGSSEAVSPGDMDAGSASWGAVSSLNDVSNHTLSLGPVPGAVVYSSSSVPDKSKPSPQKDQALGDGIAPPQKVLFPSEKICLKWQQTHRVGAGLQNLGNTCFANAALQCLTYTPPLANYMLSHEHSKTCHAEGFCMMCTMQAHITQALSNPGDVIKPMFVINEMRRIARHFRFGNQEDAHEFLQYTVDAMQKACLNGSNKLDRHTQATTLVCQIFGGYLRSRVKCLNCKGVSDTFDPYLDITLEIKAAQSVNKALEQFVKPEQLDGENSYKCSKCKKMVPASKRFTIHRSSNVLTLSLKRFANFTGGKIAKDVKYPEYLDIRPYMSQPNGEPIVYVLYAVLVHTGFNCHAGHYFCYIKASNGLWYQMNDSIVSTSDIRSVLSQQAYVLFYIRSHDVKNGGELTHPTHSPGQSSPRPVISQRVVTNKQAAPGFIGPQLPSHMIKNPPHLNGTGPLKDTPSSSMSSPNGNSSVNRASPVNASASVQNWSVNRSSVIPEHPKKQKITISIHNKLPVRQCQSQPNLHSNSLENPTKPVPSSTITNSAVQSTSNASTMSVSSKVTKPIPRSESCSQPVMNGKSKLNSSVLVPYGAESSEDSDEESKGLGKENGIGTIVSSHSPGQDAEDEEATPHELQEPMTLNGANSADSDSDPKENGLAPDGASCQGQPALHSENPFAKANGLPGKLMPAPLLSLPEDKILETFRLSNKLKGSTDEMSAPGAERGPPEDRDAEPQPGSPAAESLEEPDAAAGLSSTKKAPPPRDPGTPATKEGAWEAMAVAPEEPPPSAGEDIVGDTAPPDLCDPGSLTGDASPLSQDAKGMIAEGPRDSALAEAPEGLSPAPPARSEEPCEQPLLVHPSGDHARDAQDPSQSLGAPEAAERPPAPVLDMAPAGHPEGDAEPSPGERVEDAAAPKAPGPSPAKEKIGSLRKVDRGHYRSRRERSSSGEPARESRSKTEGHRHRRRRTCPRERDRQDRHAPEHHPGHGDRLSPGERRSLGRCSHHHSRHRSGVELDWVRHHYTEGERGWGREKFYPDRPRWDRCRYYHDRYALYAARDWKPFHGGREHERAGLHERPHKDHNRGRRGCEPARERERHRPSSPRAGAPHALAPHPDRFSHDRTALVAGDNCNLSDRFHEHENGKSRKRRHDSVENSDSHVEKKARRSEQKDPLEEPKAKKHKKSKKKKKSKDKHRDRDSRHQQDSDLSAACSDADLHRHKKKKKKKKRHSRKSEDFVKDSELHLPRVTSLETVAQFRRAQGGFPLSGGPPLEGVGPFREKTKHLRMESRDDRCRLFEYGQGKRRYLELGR
In short: (§1)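 HEK293T lysate, 495 µg per sample in Tris/CHAPS/IGEPAL buffer with protease inhibitors, was treated in triplicate with fragment at 200 µM or vehicle for 3 h and then with Biotin-Ahx-Ub-VS at 0.5 µM final for 1 h. Labelled DUBs were NeutrAvidin-enriched, digested with LysC and trypsin, and run by diaPASEF LC-MS/MS. Spectronaut label-free quantities were global-median-normalised, and values are average log2 fragment/vehicle ratios by unpaired t-test on proteins with ≥2 unique peptides.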

USP46 = USP46 (UniProt P62068)
USP46, sequence (P62068 whole entry): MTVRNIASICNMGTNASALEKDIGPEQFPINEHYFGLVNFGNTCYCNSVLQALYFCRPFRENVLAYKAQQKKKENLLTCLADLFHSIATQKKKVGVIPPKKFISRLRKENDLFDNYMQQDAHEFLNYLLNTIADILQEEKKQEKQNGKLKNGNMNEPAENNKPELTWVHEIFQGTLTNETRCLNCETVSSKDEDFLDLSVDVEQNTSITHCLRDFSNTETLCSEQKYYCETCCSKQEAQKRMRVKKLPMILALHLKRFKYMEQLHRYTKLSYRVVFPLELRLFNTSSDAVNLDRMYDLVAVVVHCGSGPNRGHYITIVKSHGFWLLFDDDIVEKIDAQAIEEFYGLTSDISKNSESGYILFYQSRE
In short: as §1

USP47 = target: T2, USP47 (UniProt Q96K76)
T2 sequence (whole entry): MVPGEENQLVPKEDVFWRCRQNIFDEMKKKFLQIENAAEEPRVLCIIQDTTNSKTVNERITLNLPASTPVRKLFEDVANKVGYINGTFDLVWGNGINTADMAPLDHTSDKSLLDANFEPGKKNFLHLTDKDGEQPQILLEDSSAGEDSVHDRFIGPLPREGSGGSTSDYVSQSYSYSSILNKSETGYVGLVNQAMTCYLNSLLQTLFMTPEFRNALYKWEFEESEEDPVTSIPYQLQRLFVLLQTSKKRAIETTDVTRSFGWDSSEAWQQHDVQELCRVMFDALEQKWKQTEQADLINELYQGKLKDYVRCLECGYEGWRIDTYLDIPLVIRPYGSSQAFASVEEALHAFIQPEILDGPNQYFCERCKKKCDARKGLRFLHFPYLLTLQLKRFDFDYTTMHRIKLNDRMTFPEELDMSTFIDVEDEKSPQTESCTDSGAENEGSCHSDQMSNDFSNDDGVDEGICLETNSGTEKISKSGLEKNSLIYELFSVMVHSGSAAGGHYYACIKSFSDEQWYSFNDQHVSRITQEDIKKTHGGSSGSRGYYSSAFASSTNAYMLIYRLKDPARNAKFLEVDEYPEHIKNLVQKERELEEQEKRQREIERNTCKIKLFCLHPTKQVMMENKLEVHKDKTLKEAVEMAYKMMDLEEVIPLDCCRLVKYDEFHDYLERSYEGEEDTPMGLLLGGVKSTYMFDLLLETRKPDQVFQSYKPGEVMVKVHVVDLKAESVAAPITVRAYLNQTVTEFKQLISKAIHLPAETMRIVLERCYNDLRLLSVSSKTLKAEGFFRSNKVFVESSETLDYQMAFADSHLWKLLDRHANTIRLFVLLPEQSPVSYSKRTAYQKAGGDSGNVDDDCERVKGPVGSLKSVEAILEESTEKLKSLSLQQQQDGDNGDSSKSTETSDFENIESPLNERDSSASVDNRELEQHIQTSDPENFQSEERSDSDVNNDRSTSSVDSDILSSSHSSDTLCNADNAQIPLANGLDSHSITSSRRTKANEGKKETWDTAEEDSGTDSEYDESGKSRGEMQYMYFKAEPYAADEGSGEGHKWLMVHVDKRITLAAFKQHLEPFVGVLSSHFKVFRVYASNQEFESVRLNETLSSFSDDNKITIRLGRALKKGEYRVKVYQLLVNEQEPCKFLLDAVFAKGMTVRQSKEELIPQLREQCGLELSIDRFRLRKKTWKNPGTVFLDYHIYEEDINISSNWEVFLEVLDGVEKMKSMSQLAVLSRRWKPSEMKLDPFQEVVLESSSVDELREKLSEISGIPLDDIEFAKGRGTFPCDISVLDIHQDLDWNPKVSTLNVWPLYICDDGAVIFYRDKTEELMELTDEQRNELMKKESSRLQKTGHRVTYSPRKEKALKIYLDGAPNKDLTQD
In short: as §1

USP48 = target: T3, USP48 (UniProt Q86UV5)
T3 sequence (whole entry): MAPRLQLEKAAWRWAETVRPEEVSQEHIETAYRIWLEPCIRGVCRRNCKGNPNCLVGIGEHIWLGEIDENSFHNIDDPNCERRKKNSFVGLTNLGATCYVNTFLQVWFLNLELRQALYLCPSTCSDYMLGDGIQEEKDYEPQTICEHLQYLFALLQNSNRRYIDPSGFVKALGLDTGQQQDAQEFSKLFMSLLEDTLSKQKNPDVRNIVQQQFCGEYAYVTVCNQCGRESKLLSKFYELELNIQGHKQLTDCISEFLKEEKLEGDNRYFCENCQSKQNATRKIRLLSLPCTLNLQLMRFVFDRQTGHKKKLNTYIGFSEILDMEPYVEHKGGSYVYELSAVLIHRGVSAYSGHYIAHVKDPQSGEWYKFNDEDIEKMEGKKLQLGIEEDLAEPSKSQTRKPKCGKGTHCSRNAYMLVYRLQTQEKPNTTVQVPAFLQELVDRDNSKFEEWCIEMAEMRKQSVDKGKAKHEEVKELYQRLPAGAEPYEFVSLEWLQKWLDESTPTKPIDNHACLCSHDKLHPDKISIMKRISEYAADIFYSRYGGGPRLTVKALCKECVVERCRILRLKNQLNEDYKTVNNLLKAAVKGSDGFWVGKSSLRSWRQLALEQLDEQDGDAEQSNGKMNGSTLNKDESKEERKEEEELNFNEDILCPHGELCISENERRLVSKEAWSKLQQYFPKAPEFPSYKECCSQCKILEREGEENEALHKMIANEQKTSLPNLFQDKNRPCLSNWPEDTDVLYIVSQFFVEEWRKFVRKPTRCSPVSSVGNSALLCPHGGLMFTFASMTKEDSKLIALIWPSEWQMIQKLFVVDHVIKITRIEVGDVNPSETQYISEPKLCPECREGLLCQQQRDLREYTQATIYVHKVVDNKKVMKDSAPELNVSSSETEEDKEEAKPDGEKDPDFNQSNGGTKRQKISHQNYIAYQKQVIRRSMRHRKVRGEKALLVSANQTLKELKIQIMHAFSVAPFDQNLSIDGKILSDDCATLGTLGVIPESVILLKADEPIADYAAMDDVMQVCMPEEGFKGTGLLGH
In short: as §1

USP5 = target: T4, USP5 (UniProt P45974)
T4 sequence (whole entry): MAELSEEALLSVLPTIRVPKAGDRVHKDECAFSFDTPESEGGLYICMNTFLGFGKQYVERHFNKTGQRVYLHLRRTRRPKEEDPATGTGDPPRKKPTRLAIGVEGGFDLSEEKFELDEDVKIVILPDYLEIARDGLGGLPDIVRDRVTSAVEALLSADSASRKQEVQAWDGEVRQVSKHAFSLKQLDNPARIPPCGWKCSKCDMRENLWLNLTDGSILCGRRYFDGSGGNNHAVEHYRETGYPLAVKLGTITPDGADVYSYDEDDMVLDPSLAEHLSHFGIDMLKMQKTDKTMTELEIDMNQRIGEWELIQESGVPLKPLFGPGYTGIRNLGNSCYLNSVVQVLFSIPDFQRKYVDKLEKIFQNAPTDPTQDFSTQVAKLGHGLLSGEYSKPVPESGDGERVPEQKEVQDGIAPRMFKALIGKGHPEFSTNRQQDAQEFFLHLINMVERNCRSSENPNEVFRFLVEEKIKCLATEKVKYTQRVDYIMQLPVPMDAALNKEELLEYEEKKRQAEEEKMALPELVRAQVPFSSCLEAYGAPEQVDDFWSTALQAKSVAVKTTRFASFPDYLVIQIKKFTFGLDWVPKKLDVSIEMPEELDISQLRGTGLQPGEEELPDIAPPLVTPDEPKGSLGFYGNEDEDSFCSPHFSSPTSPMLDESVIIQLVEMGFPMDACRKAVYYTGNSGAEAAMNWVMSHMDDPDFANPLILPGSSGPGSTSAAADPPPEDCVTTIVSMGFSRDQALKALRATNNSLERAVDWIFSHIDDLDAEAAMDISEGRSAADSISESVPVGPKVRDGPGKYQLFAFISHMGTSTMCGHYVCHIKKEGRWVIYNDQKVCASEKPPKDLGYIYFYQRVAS
In short: as §1

USP54 = USP54 (UniProt Q70EL1)
USP54, sequence (Q70EL1 whole entry): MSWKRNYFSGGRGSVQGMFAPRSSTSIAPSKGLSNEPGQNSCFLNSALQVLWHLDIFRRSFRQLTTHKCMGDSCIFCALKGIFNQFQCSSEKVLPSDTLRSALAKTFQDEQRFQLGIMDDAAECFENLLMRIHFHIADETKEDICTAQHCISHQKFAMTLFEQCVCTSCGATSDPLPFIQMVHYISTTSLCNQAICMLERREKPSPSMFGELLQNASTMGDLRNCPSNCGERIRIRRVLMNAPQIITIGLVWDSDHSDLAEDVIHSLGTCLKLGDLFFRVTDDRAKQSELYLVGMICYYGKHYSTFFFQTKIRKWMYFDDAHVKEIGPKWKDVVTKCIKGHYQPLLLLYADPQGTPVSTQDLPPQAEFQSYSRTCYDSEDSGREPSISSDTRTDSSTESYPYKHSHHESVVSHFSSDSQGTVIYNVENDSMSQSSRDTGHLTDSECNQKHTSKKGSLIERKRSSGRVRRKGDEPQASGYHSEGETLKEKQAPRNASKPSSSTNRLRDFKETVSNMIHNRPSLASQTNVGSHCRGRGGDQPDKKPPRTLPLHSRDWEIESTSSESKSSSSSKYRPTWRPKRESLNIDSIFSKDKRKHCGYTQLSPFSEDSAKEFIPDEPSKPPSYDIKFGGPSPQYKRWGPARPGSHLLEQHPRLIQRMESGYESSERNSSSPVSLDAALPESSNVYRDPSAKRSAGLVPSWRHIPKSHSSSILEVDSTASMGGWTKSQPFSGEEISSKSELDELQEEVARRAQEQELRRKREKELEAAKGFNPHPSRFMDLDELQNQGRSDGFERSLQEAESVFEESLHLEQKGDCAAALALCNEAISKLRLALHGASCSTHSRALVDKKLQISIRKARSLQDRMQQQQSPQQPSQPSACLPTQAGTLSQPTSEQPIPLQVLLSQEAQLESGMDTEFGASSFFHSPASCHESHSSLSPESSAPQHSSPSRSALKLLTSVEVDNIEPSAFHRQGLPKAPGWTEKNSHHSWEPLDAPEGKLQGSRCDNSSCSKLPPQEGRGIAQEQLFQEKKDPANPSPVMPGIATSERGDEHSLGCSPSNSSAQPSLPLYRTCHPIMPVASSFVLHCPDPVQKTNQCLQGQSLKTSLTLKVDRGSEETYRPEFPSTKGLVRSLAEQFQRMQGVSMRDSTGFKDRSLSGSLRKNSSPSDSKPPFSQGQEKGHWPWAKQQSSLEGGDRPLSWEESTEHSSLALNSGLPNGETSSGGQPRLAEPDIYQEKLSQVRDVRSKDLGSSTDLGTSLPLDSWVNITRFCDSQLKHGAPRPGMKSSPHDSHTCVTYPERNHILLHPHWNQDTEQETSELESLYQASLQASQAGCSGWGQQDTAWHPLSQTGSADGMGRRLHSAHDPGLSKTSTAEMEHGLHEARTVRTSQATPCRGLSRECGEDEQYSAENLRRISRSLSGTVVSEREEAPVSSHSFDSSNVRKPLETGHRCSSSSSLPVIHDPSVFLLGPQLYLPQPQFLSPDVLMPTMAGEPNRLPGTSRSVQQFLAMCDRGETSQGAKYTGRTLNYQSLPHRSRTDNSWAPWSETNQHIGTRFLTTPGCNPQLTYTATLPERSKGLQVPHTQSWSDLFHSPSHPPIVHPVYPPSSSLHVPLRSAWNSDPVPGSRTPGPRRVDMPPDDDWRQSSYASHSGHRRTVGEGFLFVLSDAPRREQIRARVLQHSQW
In short: as §1

USP7 = USP7 (UniProt Q93009)
In short: as §1

USP8 = target: T5, USP8 (UniProt P40818)
T5 sequence (whole entry): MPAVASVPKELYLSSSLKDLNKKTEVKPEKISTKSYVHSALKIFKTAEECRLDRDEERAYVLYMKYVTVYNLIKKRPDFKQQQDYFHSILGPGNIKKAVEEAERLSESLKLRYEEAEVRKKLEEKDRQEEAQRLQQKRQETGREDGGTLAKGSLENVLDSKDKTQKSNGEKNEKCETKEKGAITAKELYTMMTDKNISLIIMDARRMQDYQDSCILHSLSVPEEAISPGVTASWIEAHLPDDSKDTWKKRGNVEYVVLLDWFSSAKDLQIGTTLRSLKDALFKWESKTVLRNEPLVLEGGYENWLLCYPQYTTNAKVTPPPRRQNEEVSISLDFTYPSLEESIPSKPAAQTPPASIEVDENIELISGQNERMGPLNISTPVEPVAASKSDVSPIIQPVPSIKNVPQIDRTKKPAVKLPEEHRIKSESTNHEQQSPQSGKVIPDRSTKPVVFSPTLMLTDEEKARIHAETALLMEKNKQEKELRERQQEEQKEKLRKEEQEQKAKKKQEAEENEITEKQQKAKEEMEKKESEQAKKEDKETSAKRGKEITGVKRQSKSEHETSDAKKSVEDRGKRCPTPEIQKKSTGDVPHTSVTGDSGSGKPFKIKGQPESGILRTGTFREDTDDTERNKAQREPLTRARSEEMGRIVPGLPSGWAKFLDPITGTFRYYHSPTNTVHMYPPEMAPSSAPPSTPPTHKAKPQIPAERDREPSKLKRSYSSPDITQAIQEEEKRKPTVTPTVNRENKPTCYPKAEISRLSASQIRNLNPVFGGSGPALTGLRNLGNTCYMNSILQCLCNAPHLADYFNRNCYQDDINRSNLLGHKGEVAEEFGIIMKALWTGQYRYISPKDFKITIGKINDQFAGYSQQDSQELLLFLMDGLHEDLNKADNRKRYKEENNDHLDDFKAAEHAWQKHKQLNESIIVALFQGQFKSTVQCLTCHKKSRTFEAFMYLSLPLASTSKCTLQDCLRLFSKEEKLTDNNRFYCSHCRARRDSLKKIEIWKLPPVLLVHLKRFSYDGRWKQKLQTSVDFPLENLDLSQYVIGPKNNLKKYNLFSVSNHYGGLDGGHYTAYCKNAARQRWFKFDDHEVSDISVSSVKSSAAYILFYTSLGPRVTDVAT
In short: as §1

USP9X = USP9X (UniProt Q93008)
USP9X, sequence (Q93008 whole entry): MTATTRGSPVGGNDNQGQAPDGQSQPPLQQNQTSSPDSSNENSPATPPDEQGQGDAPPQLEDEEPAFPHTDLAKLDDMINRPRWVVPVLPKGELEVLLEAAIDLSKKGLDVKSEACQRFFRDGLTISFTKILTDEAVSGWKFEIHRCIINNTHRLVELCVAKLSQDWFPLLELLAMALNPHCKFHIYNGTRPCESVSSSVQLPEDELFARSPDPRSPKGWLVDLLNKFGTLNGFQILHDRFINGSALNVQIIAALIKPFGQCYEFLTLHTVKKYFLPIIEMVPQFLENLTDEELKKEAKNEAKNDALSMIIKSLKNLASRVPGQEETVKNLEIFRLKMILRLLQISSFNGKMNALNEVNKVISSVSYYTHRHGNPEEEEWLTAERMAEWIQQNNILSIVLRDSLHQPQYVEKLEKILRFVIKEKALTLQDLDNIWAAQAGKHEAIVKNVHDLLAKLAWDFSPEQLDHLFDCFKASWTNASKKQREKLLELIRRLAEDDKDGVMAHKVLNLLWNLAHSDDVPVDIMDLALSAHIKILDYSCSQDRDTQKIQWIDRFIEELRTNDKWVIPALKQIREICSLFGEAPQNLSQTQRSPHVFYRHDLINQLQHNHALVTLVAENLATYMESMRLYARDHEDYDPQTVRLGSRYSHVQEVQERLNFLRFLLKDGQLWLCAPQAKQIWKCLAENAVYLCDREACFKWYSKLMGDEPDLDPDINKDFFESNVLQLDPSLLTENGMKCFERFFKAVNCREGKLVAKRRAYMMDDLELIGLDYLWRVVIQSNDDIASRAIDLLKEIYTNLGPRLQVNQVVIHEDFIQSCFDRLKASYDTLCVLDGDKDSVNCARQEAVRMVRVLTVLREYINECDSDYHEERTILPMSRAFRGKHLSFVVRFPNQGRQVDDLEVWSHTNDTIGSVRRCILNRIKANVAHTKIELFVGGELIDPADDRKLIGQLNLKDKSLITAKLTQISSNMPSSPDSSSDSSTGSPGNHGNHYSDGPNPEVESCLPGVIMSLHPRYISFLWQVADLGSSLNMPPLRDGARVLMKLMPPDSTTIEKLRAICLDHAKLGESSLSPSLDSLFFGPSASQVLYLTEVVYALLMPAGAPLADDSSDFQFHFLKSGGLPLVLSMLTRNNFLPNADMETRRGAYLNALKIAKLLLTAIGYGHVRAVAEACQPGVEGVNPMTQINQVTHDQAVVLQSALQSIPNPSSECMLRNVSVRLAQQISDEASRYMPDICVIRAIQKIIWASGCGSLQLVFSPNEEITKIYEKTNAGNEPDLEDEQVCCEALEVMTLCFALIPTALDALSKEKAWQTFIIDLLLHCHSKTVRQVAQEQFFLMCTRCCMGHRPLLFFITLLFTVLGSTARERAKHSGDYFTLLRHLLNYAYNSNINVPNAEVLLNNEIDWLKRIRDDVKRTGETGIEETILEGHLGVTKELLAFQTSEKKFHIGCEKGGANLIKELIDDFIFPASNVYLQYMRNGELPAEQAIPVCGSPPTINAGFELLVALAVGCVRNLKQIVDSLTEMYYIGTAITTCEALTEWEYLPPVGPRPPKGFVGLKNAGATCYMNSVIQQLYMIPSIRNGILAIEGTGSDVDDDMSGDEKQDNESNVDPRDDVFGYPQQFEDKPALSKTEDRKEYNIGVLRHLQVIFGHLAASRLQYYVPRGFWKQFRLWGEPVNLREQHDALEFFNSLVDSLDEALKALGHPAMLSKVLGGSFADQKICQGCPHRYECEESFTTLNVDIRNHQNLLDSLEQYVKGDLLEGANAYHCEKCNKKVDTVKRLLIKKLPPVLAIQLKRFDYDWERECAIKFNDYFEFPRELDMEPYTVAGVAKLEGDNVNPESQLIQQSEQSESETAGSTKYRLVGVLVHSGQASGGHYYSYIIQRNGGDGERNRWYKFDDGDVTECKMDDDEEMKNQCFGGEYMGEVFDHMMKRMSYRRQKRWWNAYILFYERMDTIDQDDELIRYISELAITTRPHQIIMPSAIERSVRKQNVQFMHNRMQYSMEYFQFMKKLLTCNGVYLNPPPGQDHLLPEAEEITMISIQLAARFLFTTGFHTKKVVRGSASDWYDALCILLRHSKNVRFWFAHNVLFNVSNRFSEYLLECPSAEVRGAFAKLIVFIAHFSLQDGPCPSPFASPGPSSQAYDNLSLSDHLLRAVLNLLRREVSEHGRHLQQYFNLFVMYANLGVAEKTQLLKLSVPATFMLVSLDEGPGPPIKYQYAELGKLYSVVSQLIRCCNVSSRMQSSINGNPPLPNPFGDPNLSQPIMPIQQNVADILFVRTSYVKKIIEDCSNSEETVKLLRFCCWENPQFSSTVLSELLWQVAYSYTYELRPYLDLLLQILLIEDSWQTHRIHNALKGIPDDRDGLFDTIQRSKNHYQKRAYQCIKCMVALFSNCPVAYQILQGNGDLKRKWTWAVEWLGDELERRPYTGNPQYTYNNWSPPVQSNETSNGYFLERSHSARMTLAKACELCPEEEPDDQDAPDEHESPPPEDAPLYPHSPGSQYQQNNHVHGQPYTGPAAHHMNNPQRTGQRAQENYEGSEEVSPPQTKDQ
In short: as §1

UniProt O00487 = target: UniProt O00487
UniProt O00487, sequence (O00487 whole entry): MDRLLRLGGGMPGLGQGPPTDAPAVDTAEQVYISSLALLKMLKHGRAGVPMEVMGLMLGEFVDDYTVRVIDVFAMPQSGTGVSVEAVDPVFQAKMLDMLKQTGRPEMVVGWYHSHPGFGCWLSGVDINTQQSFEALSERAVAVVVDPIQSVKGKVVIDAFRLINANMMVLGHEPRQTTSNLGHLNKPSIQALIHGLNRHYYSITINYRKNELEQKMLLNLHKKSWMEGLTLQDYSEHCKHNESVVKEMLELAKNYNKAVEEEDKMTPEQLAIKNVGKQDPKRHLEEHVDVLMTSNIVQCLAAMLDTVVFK
In short: as §1

Measured: log2 ratio of Biotin-Ahx-Ub-VS probe labelling

O=C(CCl)NC1CCC2(CC1)OCCO2
inactive: USP42 -0.0532 | USP46 -0.121 | USP47 0.154 | USP48 -0.263 | USP5 -0.0178 | USP54 0.457 | USP7 -0.157 | USP8 -0.255 | USP9X -0.361 | UniProt O00487 -0.145
